Pf Dd2 growth: blocks in vitro growth of P. falciparum Dd2; hit rate 4.3% among 120,000; P. falciparum Dd2 growth, SYBR Green, 72 h; Potency, µM (series often up to 28.9 µM), hits mostly inhibitors; active = well fitted inhibition curve with a large enough effect; also: nearly all actives have a fitted effect of over 65% in size
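Infected erythrocytes (Dd2, 0.3% parasitemia, 2.5% hematocrit final) are added to compound in RPMI-1640/Albumax II medium, grown 72 h at 37C in low oxygen, then lysed with saponin/Triton-X containing SYBR Green and read by fluorescence.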
Large screens that a line does not name were inactive; ! = not confirmed by another sample. This is one part of a sample in which hits are shown more often than they occur.

Cc1ccc(NC(=O)c2cnc(SCC(=O)Nc3cc(C)on3)n(C)c2=O)cc1	none
O=C(Nc1ccc(Cl)cc1Cl)c1ccc2cncn2c1	none
COc1ccccc1NC(=O)c1sc2nc(C)c(C(=O)Nc3ccc(C)cc3C)c(-c3ccc(C)o3)c2c1N	Pf Dd2 growth 11µM
COCCCNC(=O)c1sc2nc(C)c(C(=O)Nc3ccc(Cl)cc3)c(-c3ccc(Br)cc3)c2c1N	none
COCCn1cnc2ccc(OCC3CC3)nc2c1=O	none
COc1ccc(-c2ccnc(N[C@H]3CO[C@H]4[C@@H]3OC[C@H]4OC(=O)Nc3ccc(C(C)=O)cc3)n2)cc1	Pf Dd2 growth 5.6µM
Cc1ccc(CNC(=O)CC2CCCCN(C)C2=O)cc1 (stereo not drawn)	none
O=C(c1ccc(Cl)nc1)N1CCC(N2CCCCCC2=O)CC1	none
COc1cccc(CN2CCCC3(CCN(c4nc5ccccc5o4)C3)C2=O)c1 (stereo not drawn)	none
COc1ccc(NC(=O)c2cc3c(n2C)CCN(Cc2ccc(F)cc2)C3)cc1	Pf Dd2 growth 2.5µM
COc1cccc(CN2CCN3C(=O)N(Cc4ccccn4)C[C@H]3C2)c1	none
CC(C)NC(=O)CN1C(=O)COc2ccc(S(=O)(=O)N3CCCCCC3)cc21	none
CCOC(=O)c1ccc(NC(=O)CSc2nnc3c4ccccc4n(CC)c3n2)cc1	none
C=CCC1(C(=O)O)CCCN(Cc2cc3c(cc2OC)OCO3)C1 (stereo not drawn)	none
O=C(N[C@@H]1CCN(Cc2cccc3nonc23)C[C@H]1O)c1cccnc1	none
Cc1cccc(C(=O)N2CCc3cc(CNC(=O)CSc4ccccc4)ccc32)c1	none
CCCNC(=O)N1CCCN(C(=O)C2CC2)C(c2ccccc2)CC(=O)NCC1 (stereo not drawn)	none
Cn1ncc2c(-c3ccc([S+](C)(=O)[O-])cc3)cc(C(=O)N3CCN(c4ncccn4)CC3)nc21	none
Cc1ccc(C2C=C(c3ccccc3)Nc3nc(NS(=O)(=O)c4ccccc4)nn32)cc1 (stereo not drawn)	none
CCCCCNC(=O)C1CCC(Cn2c(=O)c3sccc3n(CC(=O)NCc3cccc(OC)c3OC)c2=O)CC1 (stereo not drawn)	none
Cc1cc2nc3n(c(=O)c2n1CC(=O)Nc1cccc(C#N)c1)CCCCC3	none
COc1cc2c(cc1OC)C(COc1ccc3c(C)cc(=O)oc3c1)N(C(=O)c1ccc(C)c(C)c1)CC2 (stereo not drawn)	Pf Dd2 growth 5µM
Cc1nc2c(c(-c3ccc(Cl)cc3)n1)CCN([S+](=O)([O-])c1cccs1)CC2	none
CS(=O)(=O)N1CCCN(Cc2cn[nH]c2-c2ccc(F)cc2)CCNC(=O)CC1c1ccccc1 (stereo not drawn)	none
Cc1ccc(C)c(CN2C(=O)c3ccccc3Sc3ccc(C(=O)NCc4ccco4)cc32)c1	Pf Dd2 growth 11.2µM
Cc1noc(C)c1[S+](=O)([O-])N1CCc2nc(C(C)C)nc(-c3ccc(O)cc3)c2C1	Pf Dd2 growth 10µM
CC(C)=CCn1c(-c2cc(C)oc2C)cn2cc(C(=O)N3CCCC3C)nc2c1=O (stereo not drawn)	Pf Dd2 growth 8.9µM
Cc1ccc(C)c(S(=O)(=O)c2cn(Cc3ccccc3)c3cc(N4CCCC4)c(F)cc3c2=O)c1	Pf Dd2 growth 10µM
O=C(NCc1ccco1)c1ccc(Cn2c(SCc3ccc(F)cc3)nc3cccnc32)cc1	none
O=C(C1COc2ccccc2O1)N(Cc1cccnc1)c1nc2c(Cl)cccc2s1 (stereo not drawn)	none
Cc1ncccc1OC1(C(=O)O)CCN(C(=O)C2CC=CCC2)CC1 (stereo not drawn)	none
OCCCc1nc2n(n1)C(c1cccc(Cl)c1)C=C(c1ccccc1)N2 (stereo not drawn)	none
CCOc1ccc(CCNC(=O)C2CCN(Cc3nc(-c4ccc(OC)c(OC)c4)oc3C)CC2)cc1OCC	none
Cc1ccc(CCNC(=O)c2cc3c(N4CCSCC4)nc(C)cn3n2)cc1	none
COc1ccc(-n2ccnc(NCc3ccccc3Cl)c2=O)cc1OC	none
CCCCN(CC)CCCNC(=O)c1cc2c(=O)oc3ccc(C)cc3c2s1	none
O=[S+]([O-])(Nc1ccccc1)c1ccc2c(c1)OCCN(Cc1ccncc1)C2	none
COc1ccc(C(=O)N2CCCC(c3nc(-c4ccccc4)no3)CCNC(=O)CC2)c(OC)c1 (stereo not drawn)	Pf Dd2 growth 7.1µM
COc1cccc(C2CNC(=O)c3nc(-c4ccc(C(=O)N(C)C)o4)[nH]c3C2)c1 (stereo not drawn)	none
COc1cncc(Nc2ncc(-c3cccc(F)c3)c3c2OCC3)c1	Pf Dd2 growth 11µM
COc1cccc(CN2CCOC[C@H](Oc3cccnc3)C2)c1	none
Cc1c(CN2C[C@@H](CN(C)CCO)[C@@H](CO)C2)[nH]c2c(Cl)cccc12	Pf Dd2 growth 13µM
O=C1CN(C(=O)Cc2ccccc2)C(c2ccc(F)cc2)c2cc(Br)ccc2N1 (stereo not drawn)	none
O=C(Cn1cc(C(=O)c2ccco2)c2ccccc21)Nc1ccccc1Cl	none
C=CCn1nc(C)c(CN2CC[C@H](N3CCN(C)CC3)[C@H](CCC(=O)O)C2)c1C	none
COc1ccc(-c2cc3c(ccn3C(C)C)c(C(=O)NCc3c(C)cc(C)[nH]c3=O)n2)cn1	Pf Dd2 growth 6.3µM
O=C1c2ccccc2CN1C1CCN(CC2CCCCC2)CC1	none
CNC(=O)N1C[C@@H](CN(C)C)[C@H](NS(=O)(=O)c2ccc(F)cc2F)C1	none
CC1=C[C@@H](CNC(=O)C(C)(C)C)[C@H](C(C)C)C[C@H]1Cc1nnc(-c2ccccc2F)o1	none
Cc1nc(N2CCC(NC(=O)C3CCCO3)CC2)cc(C(F)(F)F)n1 (stereo not drawn)	none
COc1ccccc1Cc1nc2ccccc2nc1SCC(=O)N1CCc2ccccc21	none

Source: PubChem (National Center for Advancing Translational Sciences (NCATS))
